Broadly, the inhibition is the change of the read-out against control, counted positive when it falls.

The structures appear in SMILES notation. In all, about 65,000 compounds went through this assay and about 1,200 (1.8%) were called active. Only a selection was taken, and actives are over-represented in it overall. Values without a mark were called inactive. Rule as the data show it: active = inhibition above about 50%; inactive = the rest.

The test concerns the target Gag-Pol polyprotein (Human immunodeficiency virus type 1 group M subtype B (isolate HXB2)) (UniProt P04585). In words: blockers of HIV-1 RNase H RNA/DNA cleavage – biochemical, fluorescence, primary screen (AID 565). The settings on record: RT-RNase H RNA/DNA duplex cleavage, at 10 µM, hits give high values.
In the case of `Cc1nnc(NC(=O)CCC(=O)N2CCC(C)CC2)s1`, the inhibition is -0.8%.
To `CCC(=O)Nc1sc(C(=O)N2CCCCC2)c(C)c1C#N` belongs 0.57%; to `CCOC(=O)Cn1c(N)c(C(=O)OC)sc1=S`, 56.2% (active); to `N#Cc1nc(-c2ccc(OCc3ccccc3)cc2)oc1NCCCN1CCOCC1`, -42.2%.
As to `CCOC(=O)c1c(NC(=O)c2ccc(Br)o2)sc2c1CCCC2`, the inhibition was -13%.
To `c1ccc2c(c1)OCC(CNc1ncnc3nc[nH]c13)O2` (stereo unspecified) belongs -8.18%; to `Cc1c(C(=O)CN2CCOCC2)[nH]c2ccccc12`, -6.56%.
To `COc1ccc(CNC(=O)c2cc3c(=O)n4ccccc4nc3n(CC3CCCO3)c2=N)cc1` (stereo unspecified) belongs -18.1%; to `CCCc1[nH]nc2c1C(c1ccc(OC)c(Cn3nc(C)c(Br)c3C)c1)C(C#N)=C(N)O2` (stereo unspecified), 7.36%.
With `Cc1cccc(-n2c(N)c(C(=O)N3CCN(C)CC3)sc2=S)c1` the figure was 90.6% (active); with `CC(=O)Nc1ccc(-c2nn3c(C)nnc3s2)cc1C`, -4.83%.
Take `c1ccc2cc(OCCN3CCCC3)ccc2c1`: the inhibition is -14.7%.
With `Nc1ccc(-c2nnc(-c3ccc(-c4ccccc4)cc3)o2)cc1` the figure was 80.5% (active); with `Cn1nnc(NC(=O)CSc2ncn[nH]2)n1`, -0.52%.
To `Cc1ccc(C(=O)CSc2nnc(Cn3nnc4ccccc43)n2C)cc1` belongs -1.04%; to `CSCCC(Nc1nc2ccccc2s1)C(=O)O` (stereo unspecified), -3.78%.
With `CCOC(=O)c1c(-n2cnnn2)sc(C)c1C` the figure was 70.4% (active); with `CC(C)C1N=C2c3ccccc3N=C(SCC(=O)c3ccc(O)c(O)c3)N2C1=O` (stereo unspecified), 96.1% (active).
Turning to `CCn1c(=N)c(C(=O)NCCCOC)cc2c(=O)n3cccc(C)c3nc21`, the inhibition is -13.1%.
With `CCC(C)Sc1nc2c(c(=O)[nH]c(=O)n2C)n1CC(O)COc1cccc2ccccc12` (stereo unspecified) the figure was 76.5% (active).
To `C[C@H](NC(=O)OC(C)(C)C)c1nnc(SCC(N)=O)o1` belongs -8.59%; to `N#Cc1ccc(OCCN2C(=O)NC3(CCSC3)C2=O)cc1` (stereo unspecified), -7.99%.
Turning to `COc1ccc(CCNc2ncnc3nc[nH]c23)cc1OC`, the inhibition is -5.66%.
With `COc1ccc(OCC(=O)N2CCOCC2)cc1`, the inhibition is -8.89%.
To `c1ccc(CSc2nnc(-c3ccco3)n2Cc2ccccc2)cc1` belongs -24.3%.
To `COC(=O)c1ccc2c(=O)n(CC3CCCO3)c(=S)[nH]c2c1` (stereo unspecified) belongs 0.2%; to `CC(=O)N1CCN(c2ccc(NCc3ccc(C(C)C)cc3)cc2)CC1`, -16.6%; to `Fc1ccc(OCc2nn3c(Cn4nnc5ccccc54)nnc3s2)cc1`, 77.8% (active).
To `COc1ccc(NC(=O)c2ccc(OC)cc2)cc1` belongs 2.87%; to `O=C1c2cccnc2C(=O)N1Cc1cccs1`, -2.26%.
On to `COCCCNC(=O)Cn1cc(C(=O)C2CC2)c2ccccc21`, for which the inhibition is -5.05%.
With `c1ccc(Nc2nc(-c3ccncc3)cs2)nc1` the figure was -13.7%; with `COc1cc2c(cc1NC(=O)CN1CCN(S(=O)(=O)c3ccc(F)cc3)CC1)oc1ccccc12`, 56.4% (active).
With `CCn1c(=O)cc(O)c2ccccc21`, the inhibition is -0.16%.
With `CCOC(=O)c1c(NC(=O)CSc2nnc(C)c(=O)[nH]2)sc2c1CCC2` the figure was 2.54%.
With `CCC(C)NC(=O)C1CCC(=O)N1Cc1ccc(C)cc1` (stereo unspecified) the figure was -9.01%; with `CCOC(=O)N1CCN(C(=O)c2cc3c(-c4ccc(Cl)cc4)nn(C)c3s2)CC1`, -13.4%.
`Cc1ccc2c(c1)N(CCCC(=O)NCc1cccnc1)C(=O)CO2`: the inhibition is -14.5%.
To `COc1ccc(OCCCC(=O)Nc2nnc(C3CCCO3)s2)cc1` (stereo unspecified) belongs 8.11%.
With `CCOc1cc(S(=O)(=O)NCc2ccc3c(c2)OCO3)ccc1F` the figure was -4.32%; with `Cc1ccc(Cn2nnnc2CN2CCC(n3nnc4ccccc43)CC2)cc1`, 68.7% (active).
With `Cc1ccnc(N2CCC(C(=O)NC3CCCCCC3)CC2)n1` the figure was -5.09%; with `CCOC(=O)CNC(=O)c1nn(-c2cccc(OC)c2)c(=O)c2ccccc12`, -9.52%; with `Cc1ccc(-n2nc(-c3ccco3)cc2C(=O)NCc2cccnc2)cc1`, 61.9% (active).
For the compound `COc1ccc(-c2nc(CS(=O)CC(=O)NCc3ccccn3)c(C)o2)cc1` (stereo unspecified), the inhibition is 2.69%.
Consider `CCC(=O)N(Cc1cc2cc(OC)ccc2[nH]c1=O)c1ccccc1C`, for which the inhibition is -2.05%.
On to `O=C(c1ccccc1)N1CCN(C(=O)N2CCCCC2)CC1`, for which the inhibition was -10.1%.
Turning to `Cc1ccccc1OCC(=O)Nc1ccc(N2CCN(C(=O)C(C)C)CC2)c(Cl)c1`, the inhibition is -29%.
To `CC(=O)Nc1ccc(S(=O)(=O)N2CCN(CCCOc3cc(C)ccc3C)CC2)cc1` belongs -8.05%; to `O=c1c2ccccc2nc(CSc2nnnn2-c2ccccc2)n1-c1ccccc1`, 52% (active).
Take `Clc1ccc(C2CC(c3cccs3)n3ncnc3N2)cc1Cl` (stereo unspecified): the inhibition was -4.72%.
`CCOC(=O)c1c(NC(=O)CSc2nnc(Cc3csc(N)n3)n2C)sc(C)c1C`: the inhibition was -19.7%.
`Oc1ccc2nc(Cc3ccccc3)[nH]c2c1`: the inhibition was -7.13%.
To `COc1ccc(CCn2c(=N)c(C(=O)NCc3ccco3)cc3c(=O)n4cccc(C)c4nc32)cc1` belongs 64.2% (active).
To `COc1ccccc1NC(=O)CSc1nc2sc(C)c(C)c2c(=O)n1Cc1ccco1` belongs 9.92%; to `COc1ccc(OC)c2c(N)c(C#N)c(C(F)(F)C(F)(F)F)nc12`, -3.29%; to `COc1ccc(N2CCN(CCNC(=O)c3nnc(Cc4c(F)cccc4Cl)o3)CC2)cc1`, 4.44%.
Regarding `CCOc1ccc(N(CC(=O)OC)S(=O)(=O)c2c(C)noc2C)cc1`, the inhibition was -2.65%.
As to `Cc1cc(C)c(C#N)c(SCc2ccccc2C(=O)O)n1`, the inhibition is -5.35%.
In the case of `COc1ccc(OCCCON2C(=O)c3ccccc3C2=O)cc1`, the inhibition was -68.1%.
Regarding `CC(=O)Oc1ccc(C)cc1N1C(=O)c2ccc(C(=O)O)cc2C1=O`, the inhibition is -4.48%.

Values taken from PubChem BioAssay AID565 (University of Pittsburgh Molecular Library Screening Center, 2006).
